In PubChem BioAssay AID1159580 (chemical genetic matrix, 2015):
Several values for one entry are separate records, joined by “and”; a condition that tells them apart may be missing. Identical values can stand only once. Out of some 5,500 compounds screened, about 2,000 (36%) were called active. About 18% were inconclusive and are not listed. Cut-off read from the data, not from the text of the source: active = normalized growth mostly below about 0.91 (no sharp cut-off); inconclusive = no clear call, values can overlap the other calls; inactive = mostly above about 0.92. Some of the results follow.

Test: chemical genetic growth profiling, strain panel (AID 1159580);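 note: tested at 20 µM; growth read once vehicle control cultures reached saturation at 30 °C; 1 = growth at the plate median or of vehicle wells; lower values mean less growth of the strain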
Settings: growth OD
[1] = S. cerevisiae deletion strains, locus YMR307W, strain GAS1, stronger effect = lower value
[2] = S. cerevisiae deletion strains, locus YNL322C, strain KRE1, stronger effect = lower value

Measured: normalized growth

NC(C(=O)N[C@@H]1C(=O)N2C(C(=O)O)=C(Cl)CS[C@H]12)c1ccccc1 (stereo partly specified)
inactive: S. cerevisiae deletion strains, locus YAL040C, strain CLN3, stronger effect = lower value 0.986 | S. cerevisiae deletion strains, locus YDR363W, strain ESC2, stronger effect = lower value 1.03 | S. cerevisiae deletion strains, locus YER002W, strain NOP16, stronger effect = lower value 1 | [1] 0.998 | S. cerevisiae deletion strains, locus YNL175C, strain NOP13, stronger effect = lower value 1.01 | S. cerevisiae deletion strains, locus YNL197C, strain WHI3, stronger effect = lower value 0.99 | S. cerevisiae deletion strains, locus YNL224C, strain SQS1, stronger effect = lower value 1.01 | [2] 1 | S. cerevisiae deletion strains, locus YOR083W, strain WHI5 (second series), stronger effect = lower value 0.992

N[C@@H](C(=O)N[C@@H]1C(=O)N2C(C(=O)O)=C(Cl)CS[C@H]12)c1ccccc1
active: S. cerevisiae deletion strains, locus YPL241C, strain CIN2, stronger effect = lower value 1.09 [resistant]
inactive: S. cerevisiae deletion strains, locus YAL013W, strain DEP1, stronger effect = lower value 1.01 | S. cerevisiae deletion strains, locus YBR021W, strain FUR4, stronger effect = lower value 1 | S. cerevisiae deletion strains, locus YBR229C, strain ROT2, stronger effect = lower value 1.02 | S. cerevisiae deletion strains, locus YCL029C, strain bik1, stronger effect = lower value 1.03 | S. cerevisiae deletion strains, locus YDL035C, strain GPR1, stronger effect = lower value 1.01 | S. cerevisiae deletion strains, locus YDL074C, strain BRE1, stronger effect = lower value 1.02 | S. cerevisiae deletion strains, locus YDL101C, strain DUN1, stronger effect = lower value 1.01 | S. cerevisiae deletion strains, locus YDL134C, strain PPH21, stronger effect = lower value 1.01 | S. cerevisiae deletion strains, locus YDL185W, strain tfp1, stronger effect = lower value 1.02 | S. cerevisiae deletion strains, locus YDL192W, strain arf1, stronger effect = lower value 1.02 | S. cerevisiae deletion strains, locus YDR101C, strain arx1, stronger effect = lower value 1.01 | S. cerevisiae deletion strains, locus YDR150W, strain NUM1, stronger effect = lower value 1.01 | S. cerevisiae deletion strains, locus YDR162C, strain NBP2, stronger effect = lower value 1.02 | S. cerevisiae deletion strains, locus YDR318W, strain mcm21, stronger effect = lower value 1.02 | S. cerevisiae deletion strains, locus YDR388W, stronger effect = lower value 1.02 | S. cerevisiae deletion strains, locus YDR502C, strain sam2, stronger effect = lower value 1.02 | S. cerevisiae deletion strains, locus YEL061C, strain CIN8, stronger effect = lower value 1.01 | S. cerevisiae deletion strains, locus YER110C, stronger effect = lower value 1.03 | S. cerevisiae deletion strains, locus YER155C, strain BEM2, stronger effect = lower value 1 | S. cerevisiae deletion strains, locus YER167W, strain BCK2, stronger effect = lower value 1.01 | S. cerevisiae deletion strains, locus YGL078C, strain dbp3, stronger effect = lower value 1.02 | S. cerevisiae deletion strains, locus YGL086W, strain mad1, stronger effect = lower value 1.01 | S. cerevisiae deletion strains, locus YGL248W, strain PDE1, stronger effect = lower value 1.02 | S. cerevisiae deletion strains, locus YGR078C, strain PAC10, stronger effect = lower value 1.01 | S. cerevisiae deletion strains, locus YGR135W, strain pre9, stronger effect = lower value 1.01 | S. cerevisiae deletion strains, locus YGR229C, strain SMI1, stronger effect = lower value 1.01 | S. cerevisiae deletion strains, locus YGR252W, strain gcn5, stronger effect = lower value 1.04 | S. cerevisiae deletion strains, locus YHR030C, strain SLT2, stronger effect = lower value 1.01 and 0.982 | S. cerevisiae deletion strains, locus YHR079C, strain IRE1 (second series), stronger effect = lower value 1.02 | S. cerevisiae deletion strains, locus YHR079C, strain IRE1, stronger effect = lower value 0.976 | S. cerevisiae deletion strains, locus YHR094C, strain hxt1, stronger effect = lower value 1.02 | S. cerevisiae deletion strains, locus YHR129C, strain ARP1, stronger effect = lower value 1.01 | S. cerevisiae deletion strains, locus YHR200W, strain rpn10, stronger effect = lower value 1.03 | S. cerevisiae deletion strains, locus YIL066C, strain RNR3, stronger effect = lower value 1.03 | S. cerevisiae deletion strains, locus YIL073C, strain SPO22, stronger effect = lower value 1.08 | S. cerevisiae deletion strains, locus YIL125W, strain kgd1, stronger effect = lower value 1.02 | S. cerevisiae deletion strains, locus YIR030C, strain dcg1, stronger effect = lower value 1.03 | S. cerevisiae deletion strains, locus YJL095W, strain BCK1, stronger effect = lower value 1.01 and 0.976 | S. cerevisiae deletion strains, locus YJL134W, strain LCB3, stronger effect = lower value 1.01 | S. cerevisiae deletion strains, locus YJL168C, strain set2, stronger effect = lower value 1.02 | S. cerevisiae deletion strains, locus YJL187C, strain SWE1 (second series), stronger effect = lower value 1.02 | S. cerevisiae deletion strains, locus YJR043C, strain POL32, stronger effect = lower value 1.01 | S. cerevisiae deletion strains, locus YJR066W, strain TOR1, stronger effect = lower value 0.928 | S. cerevisiae deletion strains, locus YJR075W, strain HOC1, stronger effect = lower value 0.999 | S. cerevisiae deletion strains, locus YKL009W, strain mrt4, stronger effect = lower value 1.02 | S. cerevisiae deletion strains, locus YKL068W, stronger effect = lower value 1.03 | S. cerevisiae deletion strains, locus YKL085W, strain MDH1 (second series), stronger effect = lower value 1.02 | S. cerevisiae deletion strains, locus YKL085W, strain MDH1, stronger effect = lower value 1.02 | S. cerevisiae deletion strains, locus YKL190W, strain CNB1, stronger effect = lower value 1.01 | S. cerevisiae deletion strains, locus YKR001C, strain vps1, stronger effect = lower value 1.02 | S. cerevisiae deletion strains, locus YLR039C, strain RIC1, stronger effect = lower value 1.05 | S. cerevisiae deletion strains, locus YLR058C, strain SHM2, stronger effect = lower value 1.01 | S. cerevisiae deletion strains, locus YLR102C, strain apc9, stronger effect = lower value 1.03 | S. cerevisiae deletion strains, locus YLR113W, strain HOG1, stronger effect = lower value 1 | S. cerevisiae deletion strains, locus YLR262C, strain YPT6, stronger effect = lower value 1.04 | S. cerevisiae deletion strains, locus YLR268W, strain sec22, stronger effect = lower value 1.02 | S. cerevisiae deletion strains, locus YLR330W, strain CHS5, stronger effect = lower value 1.01 | S. cerevisiae deletion strains, locus YLR342W, strain FKS1 (second series), stronger effect = lower value 0.986 | S. cerevisiae deletion strains, locus YLR371W, strain rom2, stronger effect = lower value 1.01 | S. cerevisiae deletion strains, locus YLR418C, strain cdc73, stronger effect = lower value 1.03 | S. cerevisiae deletion strains, locus YML016C, strain PPZ1, stronger effect = lower value 1.01 | S. cerevisiae deletion strains, locus YML032C, strain rad52, stronger effect = lower value 1.02 | S. cerevisiae deletion strains, locus YML124C, strain tub3, stronger effect = lower value 1.02 | S. cerevisiae deletion strains, locus YMR078C, strain ctf18, stronger effect = lower value 1.04 | S. cerevisiae deletion strains, locus YMR223W, strain ubp8, stronger effect = lower value 1.02 | S. cerevisiae deletion strains, locus YMR263W, strain SAP30, stronger effect = lower value 1.01 | [1] 1.05 | S. cerevisiae deletion strains, locus YNL067W, strain RPL9B, stronger effect = lower value 1.01 | S. cerevisiae deletion strains, locus YNL128W, strain TEP1, stronger effect = lower value 0.998 | S. cerevisiae deletion strains, locus YNL153C, strain GIM3, stronger effect = lower value 1.01 | S. cerevisiae deletion strains, locus YNL183C, strain NPR1, stronger effect = lower value 0.932 | S. cerevisiae deletion strains, locus YNL233W, strain BNI4, stronger effect = lower value 1.01 | S. cerevisiae deletion strains, locus YNL250W, strain rad50, stronger effect = lower value 1.01 | S. cerevisiae deletion strains, locus YNL271C, strain bni1, stronger effect = lower value 1.02 | S. cerevisiae deletion strains, locus YNL298W, strain CLA4, stronger effect = lower value 1.03 | S. cerevisiae deletion strains, locus YNL307C, strain MCK1, stronger effect = lower value 1.02 | [2] 1.01 | S. cerevisiae deletion strains, locus YNR052C, strain pop2, stronger effect = lower value 1.02 | S. cerevisiae deletion strains, locus YOL006C, strain TOP1, stronger effect = lower value 1.02 | S. cerevisiae deletion strains, locus YOL012C, strain htz1 1.44 | S. cerevisiae deletion strains, locus YOL147C, strain pex11, stronger effect = lower value 1.02 | S. cerevisiae deletion strains, locus YOR061W, strain CKA2, stronger effect = lower value 1 | S. cerevisiae deletion strains, locus YOR069W, strain VPS5, stronger effect = lower value 0.999 | S. cerevisiae deletion strains, locus YOR136W, strain idh2, stronger effect = lower value 1.02 | S. cerevisiae deletion strains, locus YOR144C, strain elg1, stronger effect = lower value 1.02 | S. cerevisiae deletion strains, locus YOR184W, strain ser1, stronger effect = lower value 1.02 | S. cerevisiae deletion strains, locus YOR231W, strain MKK1, stronger effect = lower value 0.987 | S. cerevisiae deletion strains, locus YOR316C, strain cot1, stronger effect = lower value 1.02 | S. cerevisiae deletion strains, locus YPL055C, strain LGE1, stronger effect = lower value 1 | S. cerevisiae deletion strains, locus YPL256C, strain CLN2, stronger effect = lower value 0.971 | S. cerevisiae deletion strains, locus YPR119W, strain clb2, stronger effect = lower value 1.03 | S. cerevisiae deletion strains, locus YPR141C, strain kar3, stronger effect = lower value 1.03 | S. cerevisiae deletion strains, locus YPR163C, strain tif3, stronger effect = lower value 1.02 | S. cerevisiae deletion strains, locus YPR167C, strain met16, stronger effect = lower value 1.02 | S. cerevisiae deletion strains, strain wtn01, stronger effect = lower value 1.02 | S. cerevisiae strains, strain wild type, stronger effect = lower value 1.01
